Compound activity from PubChem BioAssay.
The list is not random: actives were taken first. Their share in the collection is about 1.6%.
KCNQ2 inh = inhibitors of rat KCNQ2 potassium channel | O88943 | CHO-K1 KCNQ2, FluxOR thallium flux, 20 min; active compounds read low | B-score at 10 µM | 1.1% of 310,000 active | AID 2156;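 active means fluorescence ratio B-score at most minus 3 library SDs, with starting brightness B-score within 2 library SDs, cut at about -5.5 in these data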
KCNQ2 enhance = enhances the rat KCNQ2 potassium channel; CHO-K1 KCNQ2, FluxOR thallium flux fluorescence; active compounds read high; B-score at 10 µM; 0.54% of 310,000 active;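 active means fluorescence ratio B-score at least 3 SD of library B-scores, with initial fluorescence B-score within 3 of them, cut at about 5.3 in these data; same plate scores as AID 2156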;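 further: B-score of peak minus minimum over baseline fluorescence ratio after K+ and Tl+ stimulus; positive B-score means potentiation of KCNQ2 with more thallium influx and brighter signal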
Kir21 confirm = confirmation of mouse Kir2.1 potassium channel inhibitors. AID 2032. shares compounds with KCNQ2 enhance. Tl flux remaining, % of negative control (active compounds read low), % at 10 µM. 41% of 2,300 active. Kir2.1-expressing cells, FluxOR thallium flux fluorescence; active compounds read low;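 active means Primary-screen hit whose thallium flux fell at least 3 control SD below untreated wells in both duplicates, with normal baseline fluorescence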;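 further: 0% = blank wells without stimulus and 100% = stimulated no-compound controls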
Target sequence (P35561 whole entry, looked up): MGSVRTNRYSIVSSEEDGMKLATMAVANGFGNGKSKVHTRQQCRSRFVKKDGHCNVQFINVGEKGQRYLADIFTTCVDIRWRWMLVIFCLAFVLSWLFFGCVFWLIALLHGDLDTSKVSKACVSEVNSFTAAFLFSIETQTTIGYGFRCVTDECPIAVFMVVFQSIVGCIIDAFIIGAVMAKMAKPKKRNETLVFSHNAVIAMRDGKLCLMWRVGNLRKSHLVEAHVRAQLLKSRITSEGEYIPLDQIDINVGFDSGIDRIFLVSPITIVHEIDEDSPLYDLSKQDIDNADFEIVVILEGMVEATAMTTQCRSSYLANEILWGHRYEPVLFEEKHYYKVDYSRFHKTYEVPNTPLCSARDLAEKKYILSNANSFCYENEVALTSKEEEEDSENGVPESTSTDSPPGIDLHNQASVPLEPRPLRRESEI
HEK293 ctr = alters thallium flux in parental HEK293 cells, Kir2.1 counter-screen; FluxOR signal as % of negative control (100 = no effect), % at 10 µM; shares compounds with KCNQ2 enhance; FluxOR thallium flux fluorescence; 0% = unstimulated blank wells; 19% of 2,300 active;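 active means dye signal at least 3 control SD above or below untreated wells in both duplicates, raw fluorescence within 3, either direction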;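 further: percent is based on the flux ratio of peak minus minimum fluorescence over baseline F0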
CHO-K1 Tl ctr = alters thallium flux in parental CHO-K1 cells, KCNQ2 counter-screen; shares compounds with KCNQ2 enhance; FluxOR thallium flux fluorescence; zero = vehicle mean+3SD, 100% = vehicle-minus-blank window; activity increase over 3SD of controls, % at 10 µM; 43% of 1,200 active; AID 2282;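 active means signal rise of at least 3 SD above the untreated control mean, in both duplicate wells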;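 further: counter screen of KCNQ2 potentiator hits so any rise reflects channel-independent effects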
KCNQ1 pot spec = human KCNQ1 counter-target activity of KCNQ2 potentiators | shares compounds with KCNQ2 enhance | CHO KCNQ1 stable, FluxOR thallium flux fluorescence; beyond 3SD, as % of vehicle-control signal | activation over 3SD threshold, % at 10 µM | 28% of 1,200 active | AID 2283;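 active means fluorescence ratio rise of at least 3 SD of vehicle wells above their mean, in both replicate wells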;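 further: 0% = vehicle mean plus 3 SD and 100% = vehicle minus unstimulated blank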
KCNQ2 pot confirm = confirmation of rat KCNQ2 potassium channel potentiators; shares compounds with KCNQ2 enhance; CHO-KCNQ2 cells, FluxOR thallium flux fluorescence; potentiation, less the hit threshold, % at 10 µM; 68% of 1,200 active; AID 2287;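 active means fluorescence ratio rising 3 SD or more over the vehicle control mean in both replicates, plus primary screen hit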;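 further: peak minus minimum thallium fluorescence divided by baseline after K/Tl stimulus; 0% = vehicle mean plus 3 SD and 100% = vehicle minus unstimulated blank difference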
Kir2-1 sel = mouse Kir2.1 off-target activity of KCNQ2 potentiators; HEK293 Kir2.1, FluxOR thallium flux fluorescence; activity over 3SD threshold, % at 10 µM; shares compounds with KCNQ2 enhance; 2% of 1,200 active; AID 2345;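 active means fluorescence ratio rise of at least 3 SD above the vehicle-control mean, seen in both replicates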;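 further: 0% = vehicle mean plus 3 SD and 100% = vehicle minus no-stimulus blank window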
KCNQ2 W236L pot = potentiates the retigabine-insensitive rat KCNQ2 W236L mutant channel. shares compounds with KCNQ2 enhance. AID 2558. current increase over 3SD of negative controls (%), active compounds read high, % at 25 µM. CHO KCNQ2-W236L, automated patch clamp current. 10% of 940 active;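 active means current increase at least 3 SD of the untreated controls above them in both duplicate recordings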
* hit, by the source's call; i = inactive; nt = no result shown.

SMILES	KCNQ2 inh	KCNQ2 enhance	Kir21 confirm	HEK293 ctr	others
CC1CCc2nc3ccc(S(=O)(=O)N4CCC(C(=O)NC(C)c5ccccc5)CC4)cc3c(C(=O)O)c2C1 (configuration not stated)	i	4.17	nt	nt
Cc1ccccc1C(=O)NNC(=O)C(=O)Nc1cccc(Cl)c1C	i	14*	i	275.0%*	CHO-K1 Tl ctr=-6.5;KCNQ1 pot spec=-22.9;KCNQ2 pot confirm=21.1*;Kir2-1 sel=-38.8;KCNQ2 W236L pot=i
COCC(=O)NC(c1ccccc1)c1ccccc1	i	7.99*	i	i	CHO-K1 Tl ctr=-18.7;KCNQ1 pot spec=-32.8;KCNQ2 pot confirm=-15.3;Kir2-1 sel=-35.6
Cc1ccc(C(=O)O)cc1NC(=S)NC(=O)c1ccc(COc2ccccc2)cc1	i	nt	nt	nt
Cc1ccc(C(=O)COC(=O)C2CC3CCCC(C2)C3=O)cc1[N+](=O)[O-] (configuration not stated)	i	nt	nt	nt
O=C(c1ccc(Cl)nc1)N1CCN(S(=O)(=O)c2ccc(Cl)cc2)CC1	i	0.23	nt	nt
O=C(NCC1CCCN(Cc2ccc3c(c2)OCCO3)C1)c1ccc2c(c1)OCO2 (configuration not stated)	i	0.77	nt	nt
C=CCNCCCCOc1c(Cl)cc(C)cc1Br	i	0.5	35.0%*	i
Cc1oc(-c2cccc(Cl)c2)nc1CN1CCC(C(=O)NC2CC2)CC1	i	1.17	nt	nt
Cc1ccc(-c2nn(-c3ccccc3)cc2C(=O)O)o1	i	nt	nt	nt
Cc1ccc(S(=O)(=O)NC(=O)COc2ccc([N+](=O)[O-])cc2)cc1	i	1.49	nt	nt
O=C(Oc1cccc(OC(=O)c2ccco2)c1)c1ccco1	i	0.44	51.0%*	i
COc1ccc(NC(=O)CN2CCN(S(=O)(=O)N3CCCCCC3)CC2)cc1	i	0.87	nt	nt
O=c1c2ccccc2ncn1-c1ccccc1C(F)(F)F	i	nt	nt	nt
O=C(Nc1cccc(N2C(=O)C=CC2=O)c1)c1cccs1	i	nt	72.0%*	i
CCOC(=O)CNC(=O)C12CC3CC(CC(C3)C1)C2	i	0.43	nt	nt
C/C(=N\NC(=O)c1cc2ccccc2cc1O)c1ccccn1	i	5.87*	i	166.5%*	CHO-K1 Tl ctr=-9.2;KCNQ1 pot spec=3.0*;KCNQ2 pot confirm=-8.6;Kir2-1 sel=-29.4
C=CCn1c(N)cc(=O)nc1SC(C)C(=O)Nc1ccc(C(=O)OCC)cc1 (configuration not stated)	i	0.26	nt	nt
CCOC(=O)C1CCCN(c2c(NCCN3CCCCC3C)c(=O)c2=O)C1 (configuration not stated)	i	1.36	nt	nt
O=C(Cn1ncc2c(=O)oc3ccccc3c21)N1CCc2ccccc2C1	i	1.51	nt	nt
CC(NCCS(=O)(=O)c1ccc(Cl)cc1)c1cccc(Cl)c1 (configuration not stated)	i	0.87	33.5%*	i
O=C(CC1CC2CCC1C2)NCc1cccs1 (configuration not stated)	i	5.35*	i	i	CHO-K1 Tl ctr=-18.4;KCNQ1 pot spec=26.6*;KCNQ2 pot confirm=12.7*;Kir2-1 sel=-35.5;KCNQ2 W236L pot=i
NC(=O)C1=C[C@@H](c2ccc(Br)cc2)C[C@@H](OCc2ccc(CO)cc2)O1	i	nt	nt	nt
CCCC(c1nnnn1CS(=O)(=O)c1ccc(C)cc1)N1CCN(CC)CC1 (configuration not stated)	i	5.47*	i	i	CHO-K1 Tl ctr=32.5*;KCNQ1 pot spec=-8.5;KCNQ2 pot confirm=0.3*;Kir2-1 sel=-27.8;KCNQ2 W236L pot=i
Cc1ccc(-c2oc3ccccc3c(=O)c2OCC(=O)O)cc1	i	nt	nt	nt
SMILES	KCNQ2 inh	KCNQ2 enhance	Kir21 confirm	HEK293 ctr	others
COC(=O)c1cccc(CSc2nnc(-c3ccco3)n2-c2ccccc2)c1	i	nt	58.0%*	68.0%*
CC(C)(C)OC(=O)N1CCC[C@H]1c1nnc(SCc2c(F)cccc2Cl)o1	i	nt	nt	nt
CC(C)c1ccc(/C=N/n2c(COc3ccccc3)n[nH]c2=S)cc1	i	7.67*	i	i	CHO-K1 Tl ctr=-3.3;KCNQ1 pot spec=-45.0;KCNQ2 pot confirm=9.0*;Kir2-1 sel=-15.2;KCNQ2 W236L pot=i
Cc1ccc(S(=O)(=O)Nc2cc(C(C)C)c(O)cc2C)cc1	i	nt	34.0%*	71.0%*
O=C(O)COc1ccc(/C=C/c2nc(-c3ccccc3O)n[nH]2)cc1	i	0.1	nt	nt
CCCCN(CC)CCCNC(=O)c1cn(-c2ccc(OC)cc2)c(=O)c2ccccc12	i	nt	nt	nt
CC(C)c1ccccc1NC(=O)COC(=O)c1cc(=O)[nH]c(=O)[nH]1	i	nt	nt	nt
O=C(O)C1C2CCC(C2)C1C(=O)NCCc1ccccc1 (configuration not stated)	i	0.01	nt	nt
Cc1cc(/C=C2\SC(=S)NC2=O)cc(C)c1O	i	0.89	nt	nt
CCc1nc(SCC(=O)c2ccc(Cl)s2)c2oc3ccccc3c2n1	i	10.1*	i	i	CHO-K1 Tl ctr=-10.6;KCNQ1 pot spec=53.6*;KCNQ2 pot confirm=-17.1;Kir2-1 sel=-37.2
CC(=O)Nc1ccc(N/C=C/C(=O)C(C)(C)C)cc1	i	nt	nt	nt
CC1=NN(c2ccc(Br)cc2)C(=O)/C1=C/c1ccc(-c2ccccc2C(=O)O)o1	i	7.11*	i	i	CHO-K1 Tl ctr=-12.0;KCNQ1 pot spec=13.6*;KCNQ2 pot confirm=19.4*;Kir2-1 sel=-32.6;KCNQ2 W236L pot=i
Cc1ccc(C(=O)N/C(=C\c2ccco2)C(=O)NCCN2CCOCC2)cc1	i	1.46	nt	nt
CC(C)(C)C(=O)/C=c1\s/c(=C\c2ccc(-c3ccc([N+](=O)[O-])cc3)o2)c(=O)n1CC(=O)NC(N)=O	i	nt	nt	nt
O=C(OCn1nnc2ccccc2c1=O)c1cc(-c2ccccc2)nc2ccccc12	i	nt	nt	nt
Cc1c(CCOC(=O)c2ccccc2)sc[n+]1CC(=O)c1ccc(Br)cc1	i	nt	nt	nt
COc1ccc(CC(=O)Oc2ccc(C)cc2Br)cc1S(=O)(=O)N1CCOCC1	i	nt	nt	nt
Cc1cc(C(F)(F)F)nc(SCC(=O)NC2CC3CCC2C3)n1 (configuration not stated)	i	6.01*	nt	nt	CHO-K1 Tl ctr=-12.8;KCNQ1 pot spec=-11.4;KCNQ2 pot confirm=43.4*;Kir2-1 sel=-53.6;KCNQ2 W236L pot=i
O=C(NCc1ccccn1)c1cc(Cl)ccc1OCc1ccccc1	i	nt	nt	nt
CN(CCC1CCOCC1)C(=O)CC1C(=O)NCCN1Cc1c(F)cccc1Cl (configuration not stated)	i	nt	nt	nt
CNc1c(NS(=O)(=O)c2ccc(C3CCCCC3)cc2)c(=O)oc2ccccc12	i	0.03	nt	nt
O=C(COC(=O)CCc1c[nH]c2ccccc12)NCc1ccccc1	i	nt	nt	nt
CC(=O)N1c2ccc(S(=O)(=O)N(C)CC(=O)NCc3ccc(C)cc3)cc2CC1C (configuration not stated)	i	nt	nt	nt
Cn1c(CCN2CCOCC2)nc2cc(NC(=O)c3cccs3)ccc21	i	0.88	nt	nt
c1ccc(COc2ccc(OCCCNC3CCCC3)cc2)cc1	i	nt	30.0%*	i
CCCCCOC(=O)Cn1c(=O)oc2ccccc21	i	nt	nt	nt
